# Results with a measured potency or affinity are listed apart.
# Experiments:
# Klebsiella pneumoniae = conditions: Concentration 32 ug.mL-1;; ASSAY_TEST Inhibition of Bacterial Growth; detection method Absorption (OD600); MEDIA CAMHB; plate type 384well; NBS; CORNING #3640; time 18 hr
# Candida albicans = conditions: Concentration 32 ug.mL-1; ASSAY_TEST Inhibition of Fungal Growth; detection method Absorption (OD530)
# Cryptococcus neoformans = conditions: Concentration 32 ug.mL-1; ASSAY_TEST Inhibition of Fungal Growth; detection method Resazurin; Absorption (OD600-OD570); plate type 384well; NBS; CORNING #3640
Compound,Inhibition (Klebsiella pneumoniae) [%],Inhibition (Candida albicans) [%],Inhibition (Cryptococcus neoformans) [%]
Cc1ccc(Oc2nccn3c(=O)n(CC(=O)Nc4cccc(Br)c4)nc23)cc1,11.55,24.3,-18.68
Cc1nnc2c(SCC(=O)N3CCN(c4ccc(F)cc4)CC3)nc3ccccc3n12,12.85,2.24,-2.43
COc1cccc(Oc2nccn3c(=O)n(CC(=O)Nc4ccccc4C(F)(F)F)nc23)c1,12.08,1.07,-10.15
